Rows were chosen to be rich in hits. Some 19% of all compounds tested hit in one or more screens of this group.
ASM inhibitor: Inhibitors of Secretory Acid Sphingomyelinase (S-ASM): qHTS | placental ASM, HMU-PC fluorogenic substrate, 60 min | Potency, µM (series often up to 57.5 µM), for inactives: at the top dose activity change, negative = inhibition, actives largely listed as inhibitors | actives 0.006% (n = 340,000); note: potency is the fitted concentration of half-maximal effect
Target sequence (P17405 47-631 limits assumed): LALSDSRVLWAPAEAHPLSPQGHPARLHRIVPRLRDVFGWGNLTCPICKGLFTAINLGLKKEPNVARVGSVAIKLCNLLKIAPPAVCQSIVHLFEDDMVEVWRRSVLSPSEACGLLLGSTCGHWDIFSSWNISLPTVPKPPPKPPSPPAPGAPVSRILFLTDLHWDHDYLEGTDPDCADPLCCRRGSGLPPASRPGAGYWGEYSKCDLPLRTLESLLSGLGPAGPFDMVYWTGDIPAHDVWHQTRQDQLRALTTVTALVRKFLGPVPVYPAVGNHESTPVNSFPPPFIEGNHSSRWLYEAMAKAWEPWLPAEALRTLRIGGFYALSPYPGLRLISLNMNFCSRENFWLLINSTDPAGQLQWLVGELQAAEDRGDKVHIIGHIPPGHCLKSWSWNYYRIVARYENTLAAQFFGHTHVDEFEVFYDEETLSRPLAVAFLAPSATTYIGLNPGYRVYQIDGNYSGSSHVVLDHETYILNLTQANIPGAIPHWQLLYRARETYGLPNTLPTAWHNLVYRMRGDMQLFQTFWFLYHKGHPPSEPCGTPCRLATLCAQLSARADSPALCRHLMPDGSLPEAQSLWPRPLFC
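Human placenta-derived ASM preincubated with compound 10 min at room temperature, then reacted with 9 uM (final) fluorogenic HMU-PC substrate for 60 min at 37 C. Stop solution raises pH to 10; fluorescence read at Ex 386/Em 447 nm.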
IL-1B inflam inh: qHTS for Inhibitors of Inflammasome Signaling: IL-1-beta AlphaLISA Primary Screen; THP-1 LPS/ATP IL-1B secretion, AlphaLISA, 16 h; stronger effect = lower value; activity change, % at 57.5 µM; actives 4.7% (n = 360,000); AID 743279, 2014; in the data active = activity change below about -50%; inconclusive = mostly about -30% to -49%; note: % is set by controls: 0 for no effect and ±100 for the full control effect
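THP-1 cells pretreated 1 hr with compounds (up to 57.5 uM final), then stimulated with LPS (250 ng/mL final) plus ATP (1.25 mM final); secreted IL-1B measured by AlphaLISA after 16 hr, decreased signal indicating inhibition.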
TGFb SMAD3 inh: qHTS for Inhibitors of TGF-b; HepG2 CAGA-GFP TGF-b/SMAD3 reporter, GFP fluorescence, 18 h; TGF-beta stimulated, 500 pg/mL final; Potency, µM (top dose mostly 46.1 µM), without a hit: at the highest dose activity, negative = inhibition, hits mostly inhibitors; actives 1.2% (n = 410,000); AID 588855, 2011; note: potency is the fitted concentration of half-maximal effect; % is set by controls: 0 for no effect and ±100 for the full control effect; nearly all actives have a fitted effect of over 65% in size
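Inhibition of TGF-beta-driven CAGA-GFP reporter expression in HEPG2 cells is measured by cellular GFP fluorescence after 18 h stimulation with 500 pg/mL recombinant TGF-beta in 1% FBS medium at 37 degrees C.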
HepG2 tox: qHTS for Inhibitors of TGF-b: Cytotox Counterscreen | HepG2 CAGA-GFP viability, ATP luminescence, 18 h | AID 588856, 2011 | actives 0.76% (n = 410,000) | Potency, µM (highest dose often 46.1 µM), for the others: at the top dose activity change, negative = cytotoxicity, usual class: cytotoxic; note: potency is the fitted concentration of half-maximal effect
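HepG2 CAGA-GFP cells (1000/well, DMEM with 1% FBS) received compound, then TGF-beta at 500 pg/mL final, and were incubated 18 hours at 37 degrees C. Viability was read by CellTiter-Glo luminescence. Media-only wells were set as complete cell-killing and DMSO as no toxicity.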
TDP1 cell noCPT: qHTS for Inhibitors of human tyrosyl-DNA phosphodiesterase 1 (TDP1): qHTS in cells in absence of CPT; DT40 Tdp1-/- hTDP1 cells, no CPT, ATP luminescence, 48 h; Potency, µM (series often up to 46.2 µM), inactives show at the top dose activity change, negative = growth inhibition, most hits filed as inhibitors; actives 15% (n = 420,000); note: potency is the fitted concentration of half-maximal effect; % is set by controls: 0 for no effect and ±100 for the full control effect; nearly all actives have a fitted effect of over 55% in size
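Compound effects on proliferation are scored in DT40 Tdp1-/-;hTDP1 cells in the absence of CPT. ATP levels (CellTiter-Glo luminescence) are recorded after a ≥48 hr, 37 °C incubation.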
DT40 TDP1 CPT: qHTS for Inhibitors of human tyrosyl-DNA phosphodiesterase 1 (TDP1): qHTS in cells in presence of CPT | AID 686979, 2013 | Potency, µM (doses to about 46.2 µM), for the others: at the highest dose activity change, negative = growth inhibition, hits mostly inhibitors | chicken DT40 Tdp1-/-;hTDP1 cells + 20 nM CPT, ATP luminescence, 48 h | actives 12% (n = 420,000); note: potency is the fitted concentration of half-maximal effect; % is set by controls: 0 for no effect and ±100 for the full control effect; nearly all actives have a fitted effect of over 55% in size
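Chicken DT40 Tdp1-/- cells complemented with human TDP1, 400 cells/well, exposed to compounds plus 20 nM camptothecin for at least 48 h at 37 C; viability read as ATP content by CellTiter-Glo luminescence.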
Active calls of the source: *; ? = inconclusive; / = no result shown. Unless noted, calls come from the whole dose curve; as a rule, active = well fitted curve in the direction sought with a large enough effect; inconclusive = small, poorly fitted or top-dose-only effect, or another doubt; inactive = no such curve, though single readings can be large; an effect the other way counts as inactive or inconclusive.

SMILES	ASM inhibitor	IL-1B inflam inh	TGFb SMAD3 inh	HepG2 tox	TDP1 cell noCPT	DT40 TDP1 CPT
O=C(Cc1coc2ccc3ccccc3c12)Nc1nccs1	-22%	26	-3%	-15%	?	15µM*
COc1ccc(S(=O)(=O)N2CCN(C(=O)c3ccc(C)o3)CC2)cc1	-4%	12	?	-33%	?	-22%
COCCNC(=O)CCn1nc(-c2ccc(C)cc2)ccc1=O	-1%	8	-8%	-7%	1%	22%
COc1cccc(NC(=O)CN(C)C(=O)c2cc(-c3ccc(F)cc3)nc3ccccc23)c1	-9%	-62*	-13%	-28%	?	?
COc1ccc(C(C(=O)Nc2ccc(F)cc2)N(C(=O)Cn2nnc3ccccc32)C2CC2)cc1 (configuration not stated)	?	-72*	?	-2%	?	-25%
Fc1ccc(-c2noc3ncnc(N4CCCCC4)c23)cc1	/	/	?	-11%	23µM*	18µM*
CC1OC23CCCCC2C(C#N)(C(=N)O3)C1(C#N)C#N (configuration not stated)	107%	?	0%	-13%	?	?
CC(=O)C1=C(S(=O)(=O)c2ccc(C)cc2)CS(=O)(=O)C1	1%	?	?	-79%	4.6µM*	3.7µM*
Cn1c(=O)c2c(nc(NCc3ccccc3)n2CC(=O)NCc2ccccc2)n(C)c1=O	-1%	9	7%	8%	-28%	4%
CCOC(=O)c1c(S(=O)(=O)N2CCCC(C(=O)N3CCN(c4cccc(C)c4C)CC3)C2)c(C)n(C)c1C (configuration not stated)	/	/	0%	-23%	9.2µM*	7.3µM*
COc1ccccc1OCCNC(=O)C1CCCCC1	2%	-18	-4%	-21%	?	-22%
CCn1c(=O)cc(OCC(=O)Nc2cccc(C)n2)c2ccccc21	-5%	-1	0%	4%	-22%	-10%
Cc1ccc(S(=O)(=O)NC2CC(C)(C)N(O)C(C)(C)C2)cc1	2%	19	?	3%	21µM*	?
CCOc1ccccc1NC(=O)c1cc(C(=O)Nc2ccccc2OCC)cc(N2C(=O)CCC2=O)c1	-3%	15	-1%	3%	-3%	-17%
Cc1ccccc1-c1ccc(/C=C2/SC(N3CCOCC3)=NC2=O)o1	98%	-76*	20%	-44%	7.3µM*	2.9µM*
Cc1cc(C(F)(F)F)nc(SCC(=O)c2cccc([N+](=O)[O-])c2)n1	-1%	-6	19%	-38%	-21%	-29%
Cc1ccc(C2=NN(CC(=O)NCc3ccccn3)C(=O)CC2)cc1	-2%	10	-1%	4%	0%	0%
Fc1ccc(NC(=S)SCc2ccc3c(c2)OCO3)cc1F	/	11	?	-45%	18µM*	?
COCCNC(=O)CN1C(=O)c2cccc3cccc1c23	30%	9	9%	-3%	-1%	2%
O=c1c2c(nc3c(-c4ccccc4)c[nH]n13)CCC2	-1%	18	-36%	-20%	16µM*	?
COc1ccc(C(=O)CC(=O)C(=O)Nc2ccc(C)cc2Cl)cc1	-2%	11	6%	-28%	16µM*	?
Cc1ccc(CNC(=O)c2ccc(CSCc3ccc(C)cc3)o2)cc1	/	/	?	-20%	?	?
COc1ccc(C(CCN2CCOCC2)c2c(OC)cc(OC)c3c(C)cc(=O)oc23)cc1 (configuration not stated)	13%	6	0%	-26%	18µM*	23µM*
O=C(Nc1ccc([N+](=O)[O-])cc1)c1nc[nH]c1C(=O)NC1CCCCC1	0%	-10	-17%	3%	?	?
Cn1c(CCNC(=O)c2cc(COc3ccc(F)c(F)c3)on2)nc2ccccc21	-2%	-9	-1%	-20%	?	?
SMILES	ASM inhibitor	IL-1B inflam inh	TGFb SMAD3 inh	HepG2 tox	TDP1 cell noCPT	DT40 TDP1 CPT
O=C(COC(=O)c1ccco1)Nc1nnc(-c2ccccc2)o1	0%	7	3%	-11%	-3%	12%
Cc1ccc2[nH]c(=O)c(CN(C(=O)c3cccc(Cl)c3)C(C)(C)C)cc2c1	/	/	7%	-7%	?	-27%
N#CCCSc1ccccc1NC(=O)c1cc(=O)c2ccccc2o1	-3%	21	-1%	-28%	?	?
COc1ccc(N2CCN(C(=O)c3cc(-c4ccc(F)cc4)[nH]c3C)CC2)cc1	?	-14	?	-20%	-20%	-21%
Cc1ccc(Cl)cc1NC(=O)c1oc2ccc(S(=O)(=O)N(C)C3CCCCC3)cc2c1C	/	/	-10%	1%	?	21µM*
O=C(/C=C/c1ccco1)Oc1cccc2cccnc12	4%	-94*	?	-47%	?	?
CSc1ncccc1C(=O)OCC(=O)c1cc(C)n(C)c1C	-4%	-9	-9%	1%	-30%	-21%
C1=CC2(C=C1)OC21CCC2(C=CC3(C2)OC3C2CCCCC2)CC1 (configuration not stated)	/	0	-13%	-23%	?	0%
COc1ccc(NC(=O)c2cc(S(=O)(=O)N3CCc4ccccc43)cn2C)c(OC)c1	-5%	-11	3%	7%	?	?
CCOC(=O)c1ccc2c(c1)C1C=CCC1C(C(=O)OCC)N2 (configuration not stated)	50%	3	3%	-4%	?	?
CC(C)(C)NC(=S)NNC(=O)[C@H]1C[C@@H]1c1ccccc1	-2%	1	-33%	-42%	?	?
CCc1noc(C)c1C(=O)Nc1ccccc1N1CCOCC1	1%	20	1%	17%	?	?

Bioassay records as filed in PubChem BioAssay.
